The source holds several records for some structures; these can differ, active in one and inactive in another. Calls of active or inactive are those of the source. Rule for the calls: active = hit-call score of the fitted dose curve at least 0.9, where 1 is the maximum; inactive = score below 0.9.
Read-out: Transforming growth factor beta 1 (TGFb1), TGFB1 (gene 7040)
Assay: BSK_BE3C_TGFb1: BioMAP Diversity Plus: BE3C Assay for Transforming growth factor beta 1 (TGFb1) Biomarker Activity (AID 2283036)
Conditions: primary human bronchial epithelial cells; actives raise or lower the signal
Procedure: BSK_BE3C is a cell-based, multiplexed-readout assay that uses bronchial epithelial cell, a human lung primary cell, with measurements taken at 24 hours after chemical dosing in a 96-well plate.BSK_BE3C_TGFb1 is an assay component measured in the BSK_BE3C assay. It measures TGF-b1 antibody related to regulation of gene expression using ELISA technology.Data from the assay component BSK_BE3C_TGFb1 was analyzed into 1 assay endpoint. This assay endpoint, BSK_BE3C_TGFb1, was analyzed with bidirectional fitting relative to DMSO as the negative control and baseline of activity. Using a type of binding reporter, gain or loss-of-signal activity can be used to understand changes in the signaling as they relate to the gene TGFB1. Furthermore, this assay endpoint can be referred to as a primary readout, because this assay has produced multiple assay endpoints where this one serves a signaling function. To generalize the intended target to other relatable targets, this assay endpoint is annotated to the growth factor intended target family, where the subfamily is transforming growth factor beta.
The levels of cell surface (or secreted, indicated by the prefix "s") biomarker endpoints were measured by ELISA. Overt cytotoxicity to cells in confluent adherent cultures (all systems other than the BT system) was assessed by measuring total protein levels using sulforhodamine B (SRB) staining in parallel cultures at the time of biomarker measurements, indicated as SRB endpoints. For proliferation assays for adherent cell types, individual cell types are cultured at sub-confluence and relative cell numbers quantified by SRB staining at time points optimized for each system (48 h: 3C and CASM3C systems; 72 h: BT and HDF3CGF systems; 96 h: SAg system). SRB was performed by staining cells with 0.1% SRB after fixation with 10% TCA and reading wells at 560 nm.Viability and proliferation of PBMC (T cells) was quantified by Alamar Blue reduction for the SAg and BT systems. For PBMC viability (referred to as PBMC Cytotoxicity within the assay endpoint names), cells were plated (75,000/well in a 96-well plate) and then chemical samples added for 1 h before addition of activators, SEB and TSST-1 (20 ng/mL final concentration each). Cells were incubated for 90 h. Then, Alamar Blue (20 uL/well) (Invitrogen, Cat DAL1100) was added for 6 h, and the plates were read with a fluorescence microplate reader at 546/580 nm (excitation/emission). For PBMC proliferation, cells were plated and activated as above but incubated for only 16 h prior to addition of Alamar Blue. Plates were read after 6 h.

Which outcome does the source give for `C1CC2OC2CC1C1CO1` (stereo not given) here?
The outcome was “inactive”.

`C[C@]12CCC(=O)C=C1CC[C@@H]1[C@@H]2CC[C@@]2(C)[C@H]1CC[C@]2(C)O` was tested. Which outcome did it give?
The outcome was “inactive”.

Which outcome does the source give for `O=S(=O)(O)C(F)(F)C(F)(F)C(F)(F)C(F)(F)F` here?
The outcome was “inactive”.

How did the AC50 turn out when `CCC(C)c1cc([N+](=O)[O-])cc([N+](=O)[O-])c1O` (stereo not given) was run?
The AC50 was 0.911 µM (active).

With `Oc1c(Cl)c(Cl)c(Cl)c(Cl)c1Cl` as the compound, how does the outcome read?
Its outcome is “inactive”.

And the AC50?
Its AC50 is 9.53 µM (active).

How did the outcome turn out when `C=CC(N)=O` was run?
The outcome was “inactive”.

How did the outcome turn out when `CC1=C2C[C@H]3[C@@H](CC=C4C[C@@H](O)CC[C@@]43C)[C@@H]2CC[C@]12O[C@@H]1C[C@H](C)CN[C@H]1[C@H]2C` was run?
Its outcome is “inactive”.

Which outcome does the source give for `CCSC(=O)N(CC)C1CCCCC1` here?
Its outcome is “inactive”.

`Nn1cnnc1` was tested. Which outcome did it give?
Its outcome is “inactive”.

For `N#Cc1ccc(N(CC(N)=O)CC(F)(F)F)cc1C(F)(F)F`, which outcome is on record?
Its outcome is “inactive”.

For `Clc1ccc(Cl)cc1`, which outcome is on record?
The outcome was “inactive”.

How did the AC50 turn out when `NS(=O)(=O)C(F)(F)C(F)(F)C(F)(F)C(F)(F)C(F)(F)C(F)(F)C(F)(F)C(F)(F)F` was run?
Its AC50 is 10.5 µM (active).

Which outcome does the source give for `CO/C=C(/C(=O)OC)c1ccccc1COc1cccc(C(F)(F)F)n1` here?
Its outcome is “inactive”.

For `Nc1ccc(-c2ccc(N)cc2)cc1`, which outcome is on record?
Its outcome is “inactive”.

Which AC50 does the source give for `O=C(O)C(F)(F)C(F)(F)C(F)(F)C(F)(F)C(F)(F)C(F)(F)C(F)(F)C(F)(F)C(F)(F)F` here?
The AC50 was 10 µM (active).

For `CN(C)CCO`, which outcome is on record?
Its outcome is “inactive”.

For `Cc1ccccc1[N+](=O)[O-]`, which outcome is on record?
The outcome was “inactive”.

Which outcome does the source give for `Cc1cccc(C)c1N` here?
Its outcome is “inactive”.

Which AC50 does the source give for `CC(C)(c1ccccc1)c1ccc(O)cc1` here?
The AC50 was 33.4 µM (active).

`O=C(N[C@H]1CN2CCC1CC2)c1cc2ccoc2cn1` was tested. Which outcome did it give?
Its outcome is “inactive”.

For `ClC(Cl)=C(c1ccc(Cl)cc1)c1ccc(Cl)cc1`, which outcome is on record?
Its outcome is “inactive”.

With `ClC1=C(Cl)[C@]2(Cl)[C@@H]3[C@@H](Cl)[C@H]4O[C@H]4[C@@H]3C1(Cl)C2(Cl)Cl` as the compound, how does the outcome read?
Its outcome is “inactive”.

For `CCC(=O)O[C@H]1CC[C@H]2[C@@H]3CCC4=CC(=O)CC[C@]4(C)[C@H]3CC[C@]12C`, which outcome is on record?
The outcome was “inactive”.

For `CN(C)c1nc(=O)n(C2CCCCC2)c(=O)n1C`, which outcome is on record?
Its outcome is “inactive”.

How did the outcome turn out when `CCCCCCOC(=O)c1ccccc1C(=O)OCCCCCC` was run?
Its outcome is “inactive”.

How did the outcome turn out when `O=S(=O)(O)C(F)(F)C(F)(F)C(F)(F)C(F)(F)C(F)(F)C(F)(F)F` was run?
The outcome was “inactive”.

For `O=C(O)C(F)(F)C(F)(F)C(F)(F)C(F)(F)C(F)(F)C(F)(F)C(F)(F)C(F)(F)F`, which AC50 is on record?
Its AC50 is 26.2 µM (active).

How did the outcome turn out when `Clc1ccc(C(Cl)(Cl)Cl)cc1` was run?
The outcome was “inactive”.

How did the outcome turn out when `O=C(O)C(F)(F)C(F)(F)C(F)(F)C(F)(F)C(F)(F)F` was run?
The outcome was “inactive”.

`c1ccc(-c2ccccc2)cc1` was tested. Which outcome did it give?
Its outcome is “inactive”.

How did the outcome turn out when `Cc1cc(O)ccc1Cl` was run?
Its outcome is “inactive”.

`Oc1ccc(Cl)cc1Cl` was tested. Which outcome did it give?
The outcome was “inactive”.

`CCC(C)(c1ccc(O)cc1)c1ccc(O)cc1` was tested. Which outcome did it give?
Its outcome is “inactive”.

`ClC1=C(Cl)[C@]2(Cl)[C@@H]3[C@@H]4C[C@@H]([C@H]5O[C@@H]45)[C@@H]3[C@@]1(Cl)C2(Cl)Cl` was tested. Which outcome did it give?
The outcome was “inactive”.

Which outcome does the source give for `CCOC(=O)C(O)(c1ccc(Cl)cc1)c1ccc(Cl)cc1` here?
Its outcome is “inactive”.

For `CCNc1nc(NC(C)C)nc(SC)n1`, which outcome is on record?
The outcome was “inactive”.

With `C[C@]12CCC(=O)C=C1CC[C@@H]1[C@@H]2CC[C@]2(C)C(=O)CC[C@@H]12` as the compound, how does the outcome read?
The outcome was “inactive”.

`Cc1ccc(O)c(C)c1` was tested. Which outcome did it give?
Its outcome is “inactive”.

With `Sc1ccccc1` as the compound, how does the outcome read?
Its outcome is “inactive”.

— PubChem BioAssay (EPA / NIEHS)
